Laboratory results from PubChem BioAssay (NCI).
Compounds without any hit were thinned out: in the full panel of roughly 79,000, 15% have a hit. Active and inactive are the calls of the source. Cut-off read from the data, not from the text of the source: active = growth inhibition above about 70%; inactive = the rest.

Key:
[1] = NCI Yeast Anticancer Drug Screen. Data for the mec2-1 strain (AID 157); settings: S. cerevisiae mec2-1 strain, active compounds read high
Summary of the method: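 mec2-1 yeast strain, carrying an alteration in DNA damage repair or cell cycle control, was exposed to compounds; growth inhibition was measured relative to vehicle-treated controls.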

[2] = NCI Yeast Anticancer Drug Screen. Data for the rad14 strain (AID 159);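 note: 0% = growth of vehicle-treated control cultures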; settings: S. cerevisiae rad14 strain growth inhibition, active compounds read high
Summary of the method: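 Readout: yeast growth inhibition, referenced to vehicle-only cultures. Strain bears a defined alteration in DNA damage repair.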

[3] = NCI Yeast Anticancer Drug Screen. Data for the sgs1 mgt1 strain (AID 161);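 note: 0% = growth of cultures given vehicle only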; settings: S. cerevisiae sgs1 mgt1 strain, active compounds read high
Summary of the method: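 This yeast growth screen uses a strain with defined DNA-repair lesions; compound-treated growth is compared with vehicle-treated growth.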

[4] = NCI Yeast Anticancer Drug Screen. Data for the CLN2oe strain (AID 163);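 note: 0% = growth of vehicle-only control cultures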; settings: S. cerevisiae CLN2oe strain, active compounds read high
Summary of the method: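 Yeast cells carrying a defined cell-cycle control alteration were exposed to test compounds. Growth inhibition was scored against vehicle-treated control cultures.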

[5] = NCI Yeast Anticancer Drug Screen. Data for the cln2 rad14 strain (AID 165);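 note: 0% = growth equal to vehicle treated cultures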; settings: S. cerevisiae cln2 rad14 strain, active compounds read high
Summary of the method: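 Yeast carrying cln2 and rad14 alterations (cell cycle control and DNA damage repair) were exposed to compounds. Growth inhibition was measured against vehicle-treated controls.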

[6] = NCI Yeast Anticancer Drug Screen. Data for the bub3 strain (AID 167); settings: S. cerevisiae bub3 mutant strain, active compounds read high
Summary of the method: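 Part of a panel of yeast mutants defective in DNA damage repair or cell cycle regulation. Each strain is grown with compound, and inhibition is calculated relative to solvent-treated cultures.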

[7] = NCI Yeast Anticancer Drug Screen. Data for the wt2 strain (AID 169);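 note: 0% = growth of vehicle-treated yeast cultures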; settings: S. cerevisiae wt2 strain growth inhibition, active compounds read high
Summary of the method: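 Yeast cells were exposed to test compounds, and growth inhibition was measured relative to vehicle-treated controls.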

[8] = NCI Yeast Anticancer Drug Screen. Data for the mlh1 strain (AID 171);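 note: 0% = growth of vehicle-treated control cultures of the same strain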; settings: S. cerevisiae mlh1 strain growth inhibition, active compounds read high
Summary of the method: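 Yeast carrying a defined genetic alteration in DNA damage repair or cell cycle control were exposed to test compounds. Growth inhibition was measured relative to vehicle-treated controls.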

[9] = NCI Yeast Anticancer Drug Screen. Data for the sgs1 strain (AID 173);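 note: 0% = growth of vehicle-only control cultures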; settings: S. cerevisiae sgs1 mutant, active compounds read high
Summary of the method: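 Yeast mutant strains carrying defined defects in DNA damage repair or cell cycle control were exposed to test compounds. Growth inhibition was scored against vehicle-treated controls.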

[10] = NCI Yeast Anticancer Drug Screen. Data for the mlh1 rad18 strain (AID 175); settings: S. cerevisiae mlh1 rad18 strain growth inhibition, active compounds read high
Summary of the method: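 Growth inhibition of the yeast strain was measured after compound exposure and expressed relative to vehicle-treated controls. The strain carries defined defects in DNA damage repair.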

[11] = NCI Yeast Anticancer Drug Screen. Data for the rad18 strain (AID 177); settings: S. cerevisiae rad18 mutant growth inhibition, active compounds read high
Summary of the method: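 Yeast carrying a defined DNA damage repair alteration were exposed to compounds. Growth inhibition was expressed relative to vehicle-treated controls.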

[12] = NCI Yeast Anticancer Drug Screen. Data for the rad52 strain (AID 147);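 note: 0% = growth of vehicle-treated control cultures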; settings: S. cerevisiae rad52 mutant growth inhibition, active compounds read high
Summary of the method: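 Yeast strain carrying a DNA damage repair alteration was exposed to test compounds. Growth inhibition was measured relative to vehicle-treated controls.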

[13] = NCI Yeast Anticancer Drug Screen. Data for the wt1 strain (AID 149);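 note: 0% = growth of vehicle-treated wt1 cultures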; settings: S. cerevisiae wt1 strain (SPY 50644) growth inhibition, active compounds read high
Summary of the method: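 The wt1 strain was treated with compounds, and growth was compared with vehicle-treated cultures to give inhibition.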

[14] = NCI Yeast Anticancer Drug Screen. Data for the rad50EPP+ strain (AID 151);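 note: 0% = growth of vehicle-treated control cultures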; settings: S. cerevisiae rad50 mutant strain, active compounds read high
Summary of the method: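 Yeast strain carrying rad50 alteration (rad50EPP+) exposed to compounds; growth inhibition measured relative to vehicle-treated controls.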

[15] = NCI Yeast Anticancer Drug Screen. Data for the mgt1 strain (AID 153); settings: S. cerevisiae mgt1 mutant growth inhibition, active compounds read high
Summary of the method: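 Yeast mgt1 strain (DNA repair/cell-cycle alteration panel) exposed to compounds; growth inhibition measured relative to vehicle-treated controls.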

[16] = NCI Yeast Anticancer Drug Screen. Data for the rad50 strain (AID 155);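 note: 0% = growth of vehicle-only cultures of the same strain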; settings: S. cerevisiae rad50 strain growth inhibition, active compounds read high
Summary of the method: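 Cells are treated with compound, grown, and their growth is then scored against vehicle-only cultures of the same repair-deficient yeast strain.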

[17] = at 5.0 µM (retest, dose inferred, filed as 0.5)
[18] = at 50.0 µM (retest, dose inferred, filed as 5.0)

Measured: growth inhibition

CCOC(=O)C1=C(C)NC(C)=C(C(=O)OCCNC(=O)c2ccc(N=[N+]=[N-])cc2)C1c1ccccc1C(F)(F)F (stereo unspecified)
inactive: [1]; [17] 1% | [1]; at 11.0 µM -2% | [1]; at 33.0 µM 13% | [1]; [18] -46% | [1]; at 50.0 µM 53.3% | [1]; at 100.0 µM 47% | [2]; at 1.2 µM 0% | [2]; at 3.7 µM -4% | [2]; at 11.0 µM 3% | [2]; at 33.0 µM 8% | [2]; at 100.0 µM 22% | [3]; [17] 5% | [3]; [18] 51% | [3]; at 50.0 µM 9.9% | [4]; at 1.2 µM -3% | [4]; at 3.7 µM -2% | [4]; at 11.0 µM -2% | [4]; at 33.0 µM 25% | [4]; at 100.0 µM 53% | [5]; [17] 4% | [5]; [18] 19% | [5]; at 50.0 µM 2.85% | [6]; at 1.2 µM -8% | [6]; at 3.7 µM -7% | [6]; [17] -42% | [6]; at 11.0 µM -5% | [6]; at 33.0 µM 4% | [6]; [18] 29% | [6]; at 50.0 µM 57.4% | [6]; at 100.0 µM 31% | [7]; at 1.2 µM 0% | [7]; at 3.7 µM -2% | [7]; at 11.0 µM 0% | [7]; at 33.0 µM 5% | [7]; at 100.0 µM 19% | [8]; at 1.2 µM 6% | [8]; at 3.7 µM -5% | [8]; at 11.0 µM -1% | [8]; at 33.0 µM 9% | [8]; at 100.0 µM 28% | [9]; at 1.2 µM 1% | [9]; at 3.7 µM -2% | [9]; at 11.0 µM 1% | [9]; at 33.0 µM 32% | [9]; at 100.0 µM 65% | [10]; [17] 2% | [10]; [18] 43% | [10]; at 50.0 µM 32.5% | [11]; at 1.2 µM 3% | [11]; at 3.7 µM -4% | [11]; at 11.0 µM 4% | [11]; at 33.0 µM 8% | [11]; at 100.0 µM 23%

CC(=O)SC(C[N+](=O)[O-])c1ccccc1 (stereo unspecified)
active: [12]; at 3.7 µM 76% | [12]; at 11.0 µM 88% | [12]; at 33.0 µM 99% | [12]; at 100.0 µM 99% | [13]; at 33.0 µM 95% | [13]; at 100.0 µM 100% | [14]; at 1.2 µM 89% | [14]; at 3.7 µM 92% | [14]; at 11.0 µM 95% | [14]; at 33.0 µM 99% | [14]; at 100.0 µM 99% | [15]; at 33.0 µM 81% | [15]; at 100.0 µM 100% | [16]; at 1.2 µM 81% | [16]; at 3.7 µM 92% | [16]; [17] 87% | [16]; at 11.0 µM 96% | [16]; at 33.0 µM 99% | [16]; [18] 98% | [16]; at 50.0 µM 99.2% | [16]; at 100.0 µM 99% | [1]; at 33.0 µM 94% | [1]; [18] 99% | [1]; at 50.0 µM 99.6% | [1]; at 100.0 µM 100% | [2]; at 33.0 µM 98% | [2]; at 100.0 µM 99% | [3]; [18] 98% | [3]; at 50.0 µM 95.8% | [4]; at 33.0 µM 78% | [4]; at 100.0 µM 99% | [5]; [18] 98% | [6]; at 33.0 µM 97% | [6]; [18] 98% | [6]; at 50.0 µM 95.2% | [6]; at 100.0 µM 99% | [7]; at 33.0 µM 99% | [7]; at 100.0 µM 99% | [8]; at 33.0 µM 96% | [8]; at 100.0 µM 99% | [9]; at 33.0 µM 100% | [9]; at 100.0 µM 99% | [10]; [18] 98% | [10]; at 50.0 µM 99.5% | [11]; at 33.0 µM 93% | [11]; at 100.0 µM 99%
inactive: [12]; at 1.2 µM 55% | [13]; at 1.2 µM 0% | [13]; at 3.7 µM 0% | [13]; at 11.0 µM 17% | [15]; at 1.2 µM 1% | [15]; at 3.7 µM 4% | [15]; at 11.0 µM 18% | [1]; at 1.2 µM 5% | [1]; at 3.7 µM 17% | [1]; [17] -15% | [1]; at 11.0 µM 52% | [2]; at 1.2 µM 14% | [2]; at 3.7 µM 28% | [2]; at 11.0 µM 42% | [3]; [17] -7% | [4]; at 1.2 µM 7% | [4]; at 3.7 µM 19% | [4]; at 11.0 µM 38% | [5]; [17] -20% | [5]; at 50.0 µM 31.1% | [6]; at 1.2 µM 23% | [6]; at 3.7 µM 30% | [6]; [17] 8% | [6]; at 11.0 µM 68% | [7]; at 1.2 µM -3% | [7]; at 3.7 µM -4% | [7]; at 11.0 µM 14% | [8]; at 1.2 µM 5% | [8]; at 3.7 µM 11% | [8]; at 11.0 µM 33% | [9]; at 1.2 µM 15% | [9]; at 3.7 µM 41% | [9]; at 11.0 µM 62% | [10]; [17] -37% | [11]; at 1.2 µM 19% | [11]; at 3.7 µM 33% | [11]; at 11.0 µM 55%

CCO/C(C)=C(/C#N)C(N)=S
inactive: [12]; at 1.2 µM -1% | [12]; at 3.7 µM -1% | [12]; at 11.0 µM -1% | [12]; at 33.0 µM -2% | [12]; at 100.0 µM 3% | [13]; at 1.2 µM -1% | [13]; at 3.7 µM -2% | [13]; at 11.0 µM 0% | [13]; at 33.0 µM 0% | [13]; at 100.0 µM 1% | [14]; at 1.2 µM -3% | [14]; at 3.7 µM -6% | [14]; at 11.0 µM -11% | [14]; at 33.0 µM -16% | [14]; at 100.0 µM 2% | [15]; at 1.2 µM -2% | [15]; at 3.7 µM -4% | [15]; at 11.0 µM -5% | [15]; at 33.0 µM 14% | [15]; at 100.0 µM 0% | [16]; at 1.2 µM 1% | [16]; at 3.7 µM -1% | [16]; [17] 13% | [16]; at 11.0 µM -1% | [16]; at 33.0 µM 0% | [16]; [18] 67% | [16]; at 50.0 µM 60% | [16]; at 100.0 µM 2% | [1]; at 1.2 µM -2% | [1]; at 3.7 µM 1% | [1]; [17] 3% | [1]; at 11.0 µM -1% | [1]; at 33.0 µM -1% | [1]; [18] 2% | [1]; at 50.0 µM 35.5% | [1]; at 100.0 µM 1% | [2]; at 1.2 µM -2% | [2]; at 3.7 µM -2% | [2]; at 11.0 µM 0% | [2]; at 33.0 µM 0% | [2]; at 100.0 µM 4% | [3]; [17] -9% | [3]; at 50.0 µM 40.3% | [4]; at 1.2 µM -3% | [4]; at 3.7 µM -4% | [4]; at 11.0 µM -1% | [4]; at 33.0 µM -8% | [4]; at 100.0 µM -11% | [5]; [17] 5% | [5]; [18] 21% | [6]; at 1.2 µM -4% | [6]; at 3.7 µM -3% | [6]; [17] 4% | [6]; at 11.0 µM -3% | [6]; at 33.0 µM -7% | [6]; at 100.0 µM -4% | [7]; at 1.2 µM -1% | [7]; at 3.7 µM -2% | [7]; at 11.0 µM 0% | [7]; at 33.0 µM 1% | [7]; at 100.0 µM 1% | [8]; at 1.2 µM -2% | [8]; at 3.7 µM -3% | [8]; at 11.0 µM -1% | [8]; at 33.0 µM -3% | [8]; at 100.0 µM 0% | [9]; at 1.2 µM -1% | [9]; at 3.7 µM 3% | [9]; at 11.0 µM 1% | [9]; at 33.0 µM 3% | [9]; at 100.0 µM 6% | [11]; at 1.2 µM 0% | [11]; at 3.7 µM -1% | [11]; at 11.0 µM 7% | [11]; at 33.0 µM -1% | [11]; at 100.0 µM 4%
active: [3]; [18] 73% | [5]; at 50.0 µM 85.3% | [6]; [18] 70% | [6]; at 50.0 µM 74.7%
